# pKd: −log10 of the molar value.
# Columns and labels:
# [1] = system: T1, VPS34
# T1 construct: gene PIK3C3
# [2] = system: AAK1; conditions: concentration: 1 μM, replicates: in singlicate; n = 1
# [3] = system: ABL1-nonphosphorylated; conditions: concentration: 1 μM, replicates: in singlicate; n = 1
# [4] = system: ABL1-phosphorylated; conditions: concentration: 1 μM, replicates: in singlicate; n = 1
# [5] = system: ABL2; conditions: concentration: 1 μM, replicates: in singlicate; n = 1
# [6] = system: ACVR1B; conditions: concentration: 1 μM, replicates: in singlicate; n = 1
# [7] = system: ACVR1; conditions: concentration: 1 μM, replicates: in singlicate; n = 1
# [8] = system: ACVR2A; conditions: concentration: 1 μM, replicates: in singlicate; n = 1
# [9] = system: TYK2(JH2domain-pseudokinase)
# [10] = system: T2, YSK1
# T2 construct: gene STK25
# [11] = system: T3, YSK4
# T3 construct: gene MAP3K19
# [12] = system: T4, YANK1
# T4 construct: gene STK32A
# [13] = system: T5, p38-alpha
# T5 construct: gene MAPK14
# [14] = system: T6, p38-beta
# T6 construct: gene MAPK11
# [15] = system: ZAK
# [16] = system: WNK4
# 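Wherever %Inh is given: KINOMEscan kinase panel screen.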
# 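Wherever pKd is given: kd values determined as follow-up on hits from a single-replicate KINOMEscan panel screen.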
smiles,measurement,setting,value
Cc1c(Cn2ccn3c(=O)cc(N4CCOCC4)nc23)cccc1C(F)(F)F [GSK2289044],pKd,[1],7.19
same,%Inh,[2],16%
same,%Inh,[3],0%
same,%Inh,[4],0%
same,%Inh,[5],0%
same,%Inh,[6],0%
same,%Inh,[7],3%
same,%Inh,[8],0%
COc1ccc2nc(-c3cccc(C)n3)nc(Nc3ccncc3)c2c1 [GSK204919],pKd,[9],5.70
same,%Inh,[2],0%
same,%Inh,[3],0%
same,%Inh,[4],0%
same,%Inh,[5],12%
same,%Inh,[7],0%
same,%Inh,[8],0%
CCn1c(-c2ccccn2)nc2cnccc21 [SB-736398],pKd,[10],< 5.00
same,%Inh,[2],0%
same,%Inh,[3],0%
same,%Inh,[4],4%
same,%Inh,[5],0%
same,%Inh,[6],0%
same,%Inh,[7],18%
same,%Inh,[8],0%
COc1ccc(Nc2nccc(NCCNC(=O)Nc3ccccc3F)n2)cc1 [GSK1379901],%Inh,[2],80%
same,%Inh,[3],0%
same,%Inh,[4],1%
same,%Inh,[5],0%
same,%Inh,[6],0%
same,%Inh,[7],21%
same,%Inh,[8],0%
O=C(O)COc1ncnc2cc(-c3ccc4[nH]ncc4c3)sc12,pKd,[11],7.70
same,%Inh,[2],52%
same,%Inh,[3],33%
same,%Inh,[4],7%
same,%Inh,[5],0%
same,%Inh,[6],31%
same,%Inh,[7],1%
same,%Inh,[8],4%
Cc1cccc(-c2nc(Nc3cccc(C(N)=O)c3)c3ccccc3n2)n1 [GW876019],%Inh,[2],0%
same,%Inh,[3],25%
same,%Inh,[4],20%
same,%Inh,[5],15%
same,%Inh,[6],83%
same,%Inh,[7],0%
same,%Inh,[8],12%
Nc1ncnc2[nH]c(-c3ccccc3)nc12 [AH5015],pKd,[9],7.02
same,pKd,[12],< 5.00
same,pKd,[11],6.57
same,%Inh,[2],0%
same,%Inh,[3],7%
same,%Inh,[4],44%
same,%Inh,[5],19%
same,%Inh,[6],0%
same,%Inh,[7],37%
same,%Inh,[8],7%
Cc1cc(-c2ccc3c(c2)CC[C@@H](N[C@@H](C)c2ccccc2)C3)cnc1N.Cl [GW412617],pKd,[11],5.62
same,%Inh,[2],100%
same,%Inh,[3],8%
same,%Inh,[4],9%
same,%Inh,[5],6%
same,%Inh,[6],0%
same,%Inh,[7],34%
same,%Inh,[8],0%
Cc1cccc(-c2nc(-c3ccc(S(C)(=O)=O)cc3)sc2-c2ccnc(NCCc3ccccc3)c2)c1,pKd,[1],5.08
same,pKd,[13],5.72
same,%Inh,[2],12%
same,%Inh,[3],90.7%
same,%Inh,[4],21%
same,%Inh,[5],0%
same,%Inh,[6],8%
same,%Inh,[7],0%
same,%Inh,[8],0%
Cc1ccc(NC(=O)Nc2cc(C(C)(C)C)nn2-c2ccccc2)cc1 [GSK1014915],pKd,[13],7.24
same,pKd,[14],6.27
same,%Inh,[2],0%
same,%Inh,[3],0%
same,%Inh,[4],2%
same,%Inh,[5],14%
same,%Inh,[6],0%
same,%Inh,[7],7%
same,%Inh,[8],6%
CS(=O)(=O)c1ccc(-c2c(-c3ncn[nH]3)sc(N3CCOCC3)c2C#N)cc1,pKd,[1],6.96
same,%Inh,[2],18%
same,%Inh,[3],30%
same,%Inh,[4],13%
same,%Inh,[5],7%
same,%Inh,[6],14%
same,%Inh,[7],0%
same,%Inh,[8],0%
Cc1cccc(-c2cc(Nc3ccncc3)c3ccccc3n2)n1 [GSK223675],pKd,[15],< 5.00
same,%Inh,[2],12%
same,%Inh,[3],0%
same,%Inh,[4],0%
same,%Inh,[5],0%
same,%Inh,[6],88%
same,%Inh,[7],0%
same,%Inh,[8],0%
Cc1ccc(-c2cc(-c3c[nH]nc3-c3ccccn3)ccn2)cc1 [GW684088],pKd,[16],< 5.00
same,%Inh,[2],22%
same,%Inh,[3],35%
same,%Inh,[4],21%
same,%Inh,[5],0%
same,%Inh,[6],65%
same,%Inh,[7],29%
same,%Inh,[8],0%
Cc1nnc(-c2ccc3occ(-c4ccc(S(C)=O)cc4)c3c2)[nH]1 (stereo not shown),pKd,[1],7.21
same,%Inh,[2],25%
same,%Inh,[3],17%
same,%Inh,[4],0%
same,%Inh,[5],7%
same,%Inh,[6],0%
same,%Inh,[7],0%
same,%Inh,[8],23%
Cn1ccc2ncnc(Oc3ccc(Nc4nc5ccccc5[nH]4)cc3)c21,%Inh,[2],21%
same,%Inh,[3],45%
same,%Inh,[4],2%
same,%Inh,[5],4%
same,%Inh,[6],0%
same,%Inh,[7],0%
same,%Inh,[8],10%
COc1cccc(NC(=O)NC2CCN(c3ccnc(Nc4ccc(F)cc4)n3)C2)c1 (stereo not shown) [GSK1379721],%Inh,[2],5%
same,%Inh,[3],0%
same,%Inh,[4],0%
same,%Inh,[5],0%
same,%Inh,[6],0%
same,%Inh,[7],0%
same,%Inh,[8],100%
